Z-score data for 16 compounds are collected here from PubChem BioAssay.

Assay [1] in a line: compound effects on lung adenocarcinoma cell viability – A549, calcein-AM fluorescence, 48 h, basal, profiling panel (AID 1162). The conditions noted are these: higher = more signal.
Assay [2] in a line: compound effects on differentiated 3T3-L1 adipocyte viability – cell-based, 3T3-L1 adipocytes, calcein-AM fluorescence, 48 h, basal, profiling panel (AID 1163). The conditions noted are these: 3T3-L1 adipocytes viability, higher = more signal.
A short description of assay [3]: compound effects on hepatocellular carcinoma cell viability – HepG2, calcein-AM fluorescence, 48 h, basal, profiling panel (AID 1164). The following applies: higher = more signal.
A short description of assay [4]: compound effects on multiple myeloma cell viability – MM1S, calcein-AM fluorescence, 48 h, basal, profiling panel (AID 1165).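 Further: viability of MM1S multiple myeloma cells under basal unstimulated conditions.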 The following applies: higher = more signal.
Assay [5] can be described thus: calcein-AM signal in unstimulated myeloma cells – cell-based, calcein-AM fluorescence, 48 h, PK04 Diversity Set, profiling panel (AID 1166).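 Further: cells grown under basal conditions without added stimulus.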 The conditions noted are these: RPMI8226 myeloma viability, higher = more signal.
Assay [6] in a line: JC-1 mitochondrial signal, unstimulated HepG2 cells – cell-based, JC-1 fluorescence, 24 h, 100 nL compound, profiling panel (AID 1167). The following applies: HepG2 mitochondrial potential, higher = more signal.
Assay [7] is described as follows: JC-1 mitochondrial signal, unstimulated adipocytes – cell-based, JC-1 fluorescence, 3T3-L1 adipocytes, 24 h, 100 nL compound, profiling panel (AID 1168). The conditions noted are these: JC-1 mitochondrial fluorescence, higher = more signal, called active from +8 up or from −8 down.
Assay [8] can be described thus: JC-1 mitochondrial signal, unstimulated myeloma cells – cell-based, JC-1 fluorescence, RPMI8226, 24 h, 100 nL compound, profiling panel (AID 1169). The following applies: JC-1 mitochondrial potential fluorescence, higher = more signal.
Assay [9] in a line: JC-1 mitochondrial signal, unstimulated MM1S myeloma – cell-based, JC-1 fluorescence, 24 h, 100 nL compound, profiling panel (AID 1170). The following applies: MM1S mitochondrial potential, higher = more signal.
Assay [10] is described as follows: resazurin metabolic signal in A549 cells – cell-based, resazurin fluorescence, 24 h, PK04 Diversity Set, profiling panel (AID 1171). The following applies: A549 viability, higher = more signal, called active from +8 up or from −8 down. (The colour change of resazurin is a common sign of viable cells or microbes.)

The source made the active and inactive calls.
Further: test concentration not given here.

As for `CCOC(=O)[C@H](Cc1ccccc1)NC(=O)CCC1CC(OC(=O)NCc2ccc3c(c2)OCO3)CC2(CCCC(COC(=O)NCCCN3CCCC3=O)O2)O1` (stereo not given in full), the z-score was 0.0325 in [1]; 0.484 in assay [2]; -0.152 in assay [3]; -0.59 in assay [4]; -1.6 in assay [5]; 1.97 in assay [6]. Also, the z-score in assay [7] was -0.654 (inactive); in assay [8], 0.517; in assay [9], 0.547; in assay [10], 0.529 (inactive).
Turning to `C[C@@H]1C=CCC(=O)OC[C@H](C)C(=O)N[C@@H](Cc2ccccc2)C(=O)OC1`, the z-score was -0.88 in [1]; 2.49 in [2]; 0.499 in assay [3]; -0.295 in [4]; -0.371 in [5]; 0.662 in assay [6]. Moreover, the z-score in [7] was 0.55 (inactive); in assay [8] it was 0.803; in [9], 0.382; in assay [10], 0.168 (inactive).
`COc1ccc(O[C@H]2C=C[C@@H](c3ccccc3)O[C@@H]2CON=C(C)CCN2CCCc3nc(C)c(C)cc32)cc1`: the z-score in assay [1] was 0.0505; in assay [2], -0.351; in assay [3] it was -0.491; in [4], -2.13; in assay [5], -2.37; in assay [6] it was 2.98. Further, the z-score in assay [7] is -0.853 (inactive); in assay [8], 0.414; in [9], -0.294; in assay [10] it was 0.154 (inactive).
Take `CC(CCN1CCCc2nc(C)c(C)cc21)=NO[C@H](C)c1cn([C@H](CO)Cc2ccccc2)nn1`: the z-score in [1] is -0.385; in assay [2], 0.849; in [3] it was -0.456; in assay [4], -0.0916; in [5] it was -1.88; in assay [6], 0.0197. Further, the z-score is -2.16 (inactive) in assay [7], 0.136 in assay [8], 0.859 in assay [9] and -0.254 (inactive) in [10].
Turning to `O=C1CCCC=C1C(O)C1CCCCC1` (stereo not given), the z-score in assay [1] is -0.586; in assay [2], -0.464; in assay [3], -0.22; in [4] it was 0.766; in [5] it was -0.241; in assay [6] it was -0.86. Besides, the z-score in assay [7] was -1.15 (inactive); in assay [8], -0.121; in [9] it was 0.327; in assay [10], 0.436 (inactive).
Regarding `C[C@H]1C=CCC(=O)OC[C@H](C)C(=O)N2CCC[C@H]2C(=O)OC1`, the z-score was -0.531 in [1]; -1.21 in [2]; -0.51 in [3]; 0.391 in [4]; 0.0245 in [5]; 0.291 in assay [6]. Moreover, the z-score was -0.696 (inactive) in [7], -0.148 in assay [8], -0.828 in [9] and 0.283 (inactive) in assay [10].
As to `COC(=O)[C@@H]1CC[C@H](C)[C@@H](c2ccc(Br)cc2)N1`, the z-score in assay [1] is 0.23; in assay [2] it was 0.309; in [3] it was -0.183; in assay [4], 0.125; in assay [5] it was 0.0204; in assay [6] it was -0.0948. Moreover, the z-score is -0.644 (inactive) in assay [7], -0.295 in [8], 0.214 in [9] and -0.284 (inactive) in assay [10].
Regarding `CC(CCN1CCCc2nc(C)c(C)cc21)=NO[C@@H](C)c1cn([C@H](CO)Cc2ccccc2)nn1`, the z-score in assay [1] is 1.11; in assay [2] it was -0.189; in [3] it was -0.136; in [4] it was 0.33; in assay [5], 0.049; in [6] it was 0.38. The z-score is 0.733 (inactive) in assay [7], -0.0733 in assay [8], -0.762 in assay [9] and -0.131 (inactive) in assay [10].
In the case of `CC(C)CON=C1C[C@@H](O)[C@@H](O)[C@@H]2[C@@H]3C(=O)N(Cc4ccccc4)C(=O)[C@@H]3CC[C@H]12`, the z-score in [1] was -0.216; in [2], 0.785; in assay [3] it was -0.155; in assay [4], 0.825; in assay [5], -0.48; in assay [6], 0.974. Moreover, the z-score in assay [7] is -1.26 (inactive); in assay [8] it was -0.0623; in assay [9] it was -0.628; in assay [10], 0.312 (inactive).
Take `CC(C)(C)N1C(=O)[C@H]2[C@H]3[C@H](O)[C@H](O)CC(=NOC[C@@H](O)COCc4ccco4)[C@H]3CC[C@H]2C1=O`: the z-score in [1] was -0.0309; in assay [2], 0.676; in assay [3] it was 0.082; in assay [4], 0.406; in assay [5], -0.139; in assay [6], -0.368. The z-score in assay [7] was 0.856 (inactive); in assay [8], -0.631; in assay [9], -0.914; in assay [10], -0.679 (inactive).
As for `O=C1[C@H]2[C@H]3[C@H](O)[C@H](O)CC(=NOC[C@@H](O)COCc4ccco4)[C@@H]3CC[C@H]2C(=O)N1c1cccc(Oc2ccccc2)c1`, the z-score in assay [1] was -0.382; in [2], -0.454; in assay [3] it was -1.19; in assay [4], -0.163; in assay [5] it was 0.0958; in assay [6] it was -0.0749. For the same compound, the z-score was -0.785 (inactive) in assay [7], 0.688 in assay [8], -0.105 in assay [9] and 0.0561 (inactive) in assay [10].
With `CC1(C)O[C@H]2O[C@H]([C@H](O)CON=C3[C@H]4CCn5c(=O)n(-c6ccccc6)c(=O)n5[C@H]4[C@H](O)[C@@H]4O[C@H]34)[C@H](O)[C@H]2O1`, the z-score in [1] was -0.359; in assay [2], 0.104; in [3], -0.0631; in assay [4], 0.112; in assay [5] it was 0.279; in assay [6] it was -0.494. Moreover, the z-score in [7] is -1.12 (inactive); in [8], 0.438; in assay [9], 0.223; in assay [10], 0.065 (inactive).
Regarding `CCOC(=O)CCN1C(=O)[C@H]2[C@H]3[C@H](O)[C@H](O)CC(=NNC(=O)OCc4ccccc4)[C@H]3CC[C@H]2C1=O`, the z-score in [1] was 0.391; in [2], 1.33; in assay [3], -0.222; in [4] it was 0.357; in assay [5], -0.0554; in assay [6], -0.952. Further, the z-score is -0.223 (inactive) in assay [7], -0.0449 in assay [8], 0.435 in assay [9] and -0.367 (inactive) in assay [10].
Consider `CON=C(C)CCN1CCCCc2nc(C)c(C)cc21`, for which the z-score in [1] was 1.03; in assay [2], -0.269; in assay [3], 0.564; in [4], -0.254; in [5], 0.371; in [6], -0.955. Also, the z-score in assay [7] is -1.41 (inactive); in assay [8] it was -0.174; in [9], 0.289; in assay [10], -0.0601 (inactive).
As for `CC(C)[C@@H](OCc1ccccc1)[C@H](C)C=NO[C@@H](C)c1cn([C@H](CO)Cc2ccccc2)nn1`, the z-score in assay [1] was 0.0751; in assay [2], 0.143; in assay [3], -0.112; in assay [4], -0.265; in assay [5], 0.0853; in assay [6] it was -0.944. The z-score was -1.54 (inactive) in assay [7], 0.362 in assay [8], -0.318 in assay [9] and -0.877 (inactive) in [10].
For `COc1ccc(COC(=O)NN=C2C[C@@H](O)[C@@H](O)[C@@H]3[C@@H]4C(=O)N(C[C@@H]5CCCO5)C(=O)[C@@H]4CC[C@@H]23)cc1`, the z-score was 0.795 in assay [1]; -0.825 in assay [2]; 0.245 in assay [3]; -0.657 in [4]; 0.51 in [5]; 0.567 in assay [6]. The z-score in assay [7] is 0.658 (inactive); in assay [8], -0.252; in [9], -1.38; in [10], -0.547 (inactive).
